This is an account of results in PubChem BioAssay (NCI).

About 83,000 compounds went through this panel and 20% of them were active in at least one assay; those are over-represented in the sample as a whole.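 How to read the values: 0–100, growth inhibition (40 = 60% inhibited); 0, no net growth; -100 to 0, cell death (-40 = 40% of starting cells died; -100 = all dead).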 Unmarked numbers belong to inactive results. Activity calls are given as the source filed them. How the source made its calls: active means growth percent below 10; inactive means the rest.

Among the test systems are HCT-15 colon; HT29 colon; SNB-75 CNS; SNB-19 CNS; U251 CNS; PC-3 prostate; SK-MEL-5 melanoma; UACC-62 melanoma; LOX IMVI melanoma; SK-MEL-28 melanoma.
Common to all, as to assay: NCI-60 one-dose screen, 48 h (100 = growth as untreated, 0 = no growth, -100 = all killed)
What all share (settings): 10 µM unless noted

In the case of `Cc1cc(OCc2ccc(C(F)(F)F)cc2)c2c(c1)C(=O)C=C(NCCN1CCCC1)C2=O`, the growth was 31.2% in the assay on HCT-15 colon; 9.81% (active) in the assay on HT29 colon; 76.4% with SNB-75 CNS; 79.8% in the assay on SNB-19 CNS; 22.3% in the assay with U251 CNS; 66% with PC-3 prostate. In addition, the growth was -35.7% (active) with SK-MEL-5 melanoma, 86.8% in the assay on UACC-62 melanoma, -52.9% (active) in the assay with LOX IMVI melanoma and -84.1% (active) in the assay with SK-MEL-28 melanoma.

As for `CCCCNC(=O)NS(=O)(=O)c1ccc(N2N=C(c3cc(C)ccc3C)CC2c2cc(OC)c(OC)c(OC)c2)cc1` (stereo not given), the growth was 48.6% with HCT-15 colon; 72.2% in the assay with HT29 colon; 51.1% with SNB-75 CNS; 68% in the assay on SNB-19 CNS; 51.3% in the assay with U251 CNS; 36.9% in the assay on PC-3 prostate. The growth is 6.28% (active) with SK-MEL-5 melanoma, 49.5% in the assay with UACC-62 melanoma, 9.68% (active) in the assay on LOX IMVI melanoma and 18.6% with SK-MEL-28 melanoma.

Regarding `O=C(CN1CCN(c2cc3c(cc2F)c(=O)c(C(=O)O)cn3C2CC2)CC1)Nc1nc(-c2ccccc2)cs1`, the growth in the assay with HCT-15 colon is 82.4%; with HT29 colon, 72.7%; in the assay with SNB-75 CNS, 69.6%; with SNB-19 CNS it was 86.8%; in the assay on U251 CNS it was 43.8%; in the assay on PC-3 prostate, 64.7%. Further, the growth was 78.9% with SK-MEL-5 melanoma, 78.8% in the assay on UACC-62 melanoma, 36.5% in the assay with LOX IMVI melanoma and 87.5% in the assay on SK-MEL-28 melanoma.

Regarding `O=C([C@@H](COCc1ccccc1)N1C(=O)[C@@H](N2C(=O)OC[C@@H]2c2ccccc2)[C@H]1/C=C/c1ccccc1)N1CCC(CCN2CCCCC2)CC1`, the growth is 89.2% with HCT-15 colon; 45.5% in the assay with HT29 colon; 90.9% in the assay on SNB-75 CNS; 95.1% with SNB-19 CNS; 71.5% in the assay on U251 CNS; 67.5% in the assay on PC-3 prostate. For the same compound, the growth was 81.6% in the assay with SK-MEL-5 melanoma, 95.5% with UACC-62 melanoma, 82.1% with LOX IMVI melanoma and 73.2% in the assay with SK-MEL-28 melanoma.

Consider `COC(=O)[C@@H]1CC[C@]2(C)[C@H](CC[C@@H]3O[C@@]32C)[C@@]1(C)CC(=O)c1ccoc1`, for which the growth with HCT-15 colon is 103%; with HT29 colon it was 93.2%; in the assay on SNB-75 CNS, 114%; in the assay with SNB-19 CNS, 91.1%; with U251 CNS it was 91.8%; in the assay with PC-3 prostate it was 86%. Besides, the growth with SK-MEL-5 melanoma is 97.4%; with UACC-62 melanoma, 89.5%; in the assay on LOX IMVI melanoma, 98.6%; in the assay on SK-MEL-28 melanoma, 104%.

As to `CSc1ccc(N=C=C(c2ccccc2)c2ccccc2)cc1`, the growth with HCT-15 colon was 87.3%; with HT29 colon, 87.3%; in the assay with SNB-75 CNS it was 84.7%; in the assay on SNB-19 CNS it was 91.7%; in the assay with U251 CNS it was 86.4%; in the assay with PC-3 prostate, 84.6%. Also, the growth in the assay with SK-MEL-5 melanoma is 99.6%; with UACC-62 melanoma, 83.1%; in the assay on LOX IMVI melanoma, 70.2%; with SK-MEL-28 melanoma, 99.2%.

In the case of `COc1ccc2nc3cc(Cl)ccc3c(NCCNCC(O)CO)c2c1` (stereo not given), the growth in the assay on HCT-15 colon is 73.4%; with HT29 colon, 6.37% (active); with SNB-75 CNS, 42.1%; with SNB-19 CNS it was 35.7%; in the assay on U251 CNS, 17.3%; in the assay with PC-3 prostate it was 21.4%. The growth was 35.3% with SK-MEL-5 melanoma, 11% in the assay with UACC-62 melanoma, -55.2% (active) with LOX IMVI melanoma and 30.8% with SK-MEL-28 melanoma.

Take `CC(=O)C1=C(O)C=C2Oc3c(C(=O)/C=C/c4cc(Cl)cc(Cl)c4)c(O)c(C)c(O)c3[C@]2(C)C1=O`: the growth in the assay on HCT-15 colon is -35.5% (active); in the assay on HT29 colon, -23.5% (active); in the assay on SNB-75 CNS, -39.9% (active); in the assay with SNB-19 CNS, -24.4% (active); with U251 CNS, -29.9% (active); in the assay with PC-3 prostate, -21.1% (active). Also, the growth in the assay with SK-MEL-5 melanoma was -89.2% (active); with UACC-62 melanoma it was -71.2% (active); with LOX IMVI melanoma, -54% (active); in the assay with SK-MEL-28 melanoma, -36.1% (active).

With `C=C1CCC2C3(C)COC(c4cccc(Cl)c4)OC3CCC2(C)C1/C=C/C1=CCOC1=O` (stereo not given), the growth is 59.1% in the assay with HCT-15 colon; 56.9% in the assay with HT29 colon; 86.5% in the assay on SNB-75 CNS; 77.3% with SNB-19 CNS; 69.4% in the assay on U251 CNS; 44.2% with PC-3 prostate. The growth with SK-MEL-5 melanoma is 35%; in the assay on UACC-62 melanoma, 62.6%; with LOX IMVI melanoma, 52.1%; in the assay with SK-MEL-28 melanoma, 78.8%.

Turning to `C=C1CCC2C3(C)COC(c4ccc(OC)cc4Br)OC3CCC2(C)C1/C=C/C1=CCOC1=O` (stereo not given), the growth was 65.7% with HCT-15 colon; 75.6% with HT29 colon; 82.3% in the assay on SNB-75 CNS; 97.4% with SNB-19 CNS; 74.7% in the assay on U251 CNS; 47.7% in the assay with PC-3 prostate. Moreover, the growth in the assay on SK-MEL-5 melanoma was 45.3%; in the assay on UACC-62 melanoma, 61.9%; in the assay with LOX IMVI melanoma, 71.1%; in the assay with SK-MEL-28 melanoma, 80.2%.

Consider `COc1cnc2c(c1)C(=O)c1c-2n(CCCN2CCCC2)c(=O)c2cc([N+](=O)[O-])ccc12`, for which the growth is 20.3% in the assay with HCT-15 colon; -59.4% (active) with HT29 colon; -3.27% (active) with SNB-75 CNS; 19.8% with SNB-19 CNS; -64.8% (active) in the assay with U251 CNS; 15.6% in the assay on PC-3 prostate. Also, the growth is -96.8% (active) in the assay with SK-MEL-5 melanoma, -67.5% (active) in the assay on UACC-62 melanoma, -82.3% (active) with LOX IMVI melanoma and 29.3% in the assay on SK-MEL-28 melanoma.

Consider `COc1ccc(C(=O)/C=C/c2c[n+](=O)c3ccc(F)cc3n2[O-])cc1`, for which the growth with HCT-15 colon is 101%; in the assay with HT29 colon it was 106%; in the assay with SNB-75 CNS it was 106%; with SNB-19 CNS it was 103%; in the assay with U251 CNS, 95.1%; in the assay with PC-3 prostate, 104%. Further, the growth with SK-MEL-5 melanoma was 111%; in the assay with UACC-62 melanoma, 92.1%; in the assay with LOX IMVI melanoma, 94.2%; in the assay with SK-MEL-28 melanoma it was 111%.

On to `COc1cc(-c2cc(-c3nc4ccc(Cl)cc4[nH]3)[nH]n2)cc(OC)c1OC`, for which the growth in the assay on HCT-15 colon was 51.9%; in the assay on HT29 colon, 71.7%; in the assay with SNB-75 CNS it was 68.4%; with SNB-19 CNS it was 85%; in the assay with U251 CNS it was 69.7%; with PC-3 prostate it was 26.1%. In addition, the growth was -5.65% (active) with SK-MEL-5 melanoma, 37.1% in the assay with UACC-62 melanoma, 34% in the assay on LOX IMVI melanoma and 60.1% in the assay with SK-MEL-28 melanoma.
